Screens as filed in PubChem.
RORgamma inh – inhibitors of mouse ROR gamma transcriptional activity; P51450; Drosophila S2 Gal4-RORgamma UAS-luciferase reporter, 20 h; Potency, µM (doses to about 53.6 µM), inactives show at the top dose activity change, negative = inhibition, actives largely listed as inhibitors; actives 5.4% (n = 310,000); note: nearly all actives have a fitted effect of over 60% in size
Target sequence (P51450 whole entry, looked up, the tested form may be a part): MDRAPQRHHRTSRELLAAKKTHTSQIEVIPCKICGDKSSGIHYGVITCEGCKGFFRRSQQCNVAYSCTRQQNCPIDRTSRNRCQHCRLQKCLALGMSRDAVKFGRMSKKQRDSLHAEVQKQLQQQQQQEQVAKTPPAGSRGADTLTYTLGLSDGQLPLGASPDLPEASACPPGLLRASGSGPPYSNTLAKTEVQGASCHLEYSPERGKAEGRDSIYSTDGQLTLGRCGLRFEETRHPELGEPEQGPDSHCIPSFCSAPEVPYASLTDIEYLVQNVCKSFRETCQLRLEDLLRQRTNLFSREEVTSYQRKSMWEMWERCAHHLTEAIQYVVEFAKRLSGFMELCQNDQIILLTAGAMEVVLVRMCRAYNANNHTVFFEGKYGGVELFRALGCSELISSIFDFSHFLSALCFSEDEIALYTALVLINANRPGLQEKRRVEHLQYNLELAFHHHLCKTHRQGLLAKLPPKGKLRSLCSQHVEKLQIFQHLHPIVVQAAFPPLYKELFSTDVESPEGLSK
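Luminescence from a UAS-regulated Photinus luciferase reporter in stably transfected Drosophila Schneider cells is measured; decreased signal marks ROR gamma inhibition. Fusion expression is induced by 700 uM copper sulfate for 20 hr.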
12-LOX inh – ALOX12 (human) lipoxygenase inhibition | AID 1671190 | actives 1.1% (n = 580,000) | purified 12hLO, xylenol orange hydroperoxide absorbance | Potency, µM (series often up to 108 µM), without a hit: at the top dose activity change, negative = inhibition, actives largely listed as inhibitors
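Hydroperoxide product was detected by ferrous iron/xylenol orange as the 573 to 405 nm absorbance ratio. Arachidonic acid at 40 uM (final) was turned over for 30 min at room temperature by 150 nM human 12hLO, pH 7.0 Hepes buffer, after 15 min compound preincubation.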
Gal4-VP16 FLuc – inhibits Gal4-VP16 luciferase reporter, ROR gamma counter-screen. Drosophila S2 Gal4-VP16 UAS-luciferase, luminescence, 20 h. Potency, µM (series often up to 53.6 µM), for inactives: at the top dose activity, negative = inhibition, most hits filed as inhibitors. actives 3.5% (n = 310,000). AID 2546;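 note: Gal4-VP16 expression switched on by copper sulfate through the metallothionein promoter; nearly all actives have a fitted effect of over 50% in size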
DT40 TDP1 CPT – growth inhibition of DT40 Tdp1-/-;hTDP1 cells with camptothecin (screen for TDP1 inhibitors); chicken DT40 Tdp1-/-;hTDP1 cells + 20 nM CPT, ATP luminescence, 48 h; Potency, µM (series often up to 46.2 µM), inactives show at the highest dose activity change, negative = growth inhibition, usual class: inhibitors; actives 12% (n = 420,000); AID 686979; note: nearly all actives have a fitted effect of over 55% in size
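Chicken DT40 Tdp1-/- cells stably complemented with human TDP1 were seeded at 400 cells/well in medium containing 20 nM camptothecin, exposed to pin-transferred compounds, and grown at 37 °C for at least 48 hr. Viability was read as ATP luminescence.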
ELG1 repair inh – inhibitors of ELG1-dependent DNA repair in HEK293T cells. HEK293T ELG1-luciferase reporter, luminescence, 16 h; DNA damage induced by 5-fluorouridine. Potency, µM (highest dose often 46.1 µM), for the others: at the top dose activity change, negative = inhibition, actives largely listed as inhibitors. actives 2.3% (n = 330,000). AID 504467; note: nearly all actives have a fitted effect of over 55% in size
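Cells (2,000 per well) received 5-fluorouridine plus test compound or DMSO and were incubated 16 hr at 37 °C, 5% CO2. Luciferase activity was read by luminescence 30 min after ONE-Glo addition; signal suppression marked inhibition of damage-induced ELG1 function.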
TDP1 cell noCPT – qHTS for Inhibitors of human tyrosyl-DNA phosphodiesterase 1 (TDP1): qHTS in cells in absence of CPT; DT40 Tdp1-/- hTDP1 cells, no CPT, ATP luminescence, 48 h; Potency, µM (highest dose often 46.2 µM), inactives show at the highest dose activity change, negative = growth inhibition, most hits filed as inhibitors; actives 15% (n = 420,000); note: nearly all actives have a fitted effect of over 55% in size
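Readout: luminescence from CellTiter-Glo after 30 min in the dark at RT. Cells: DT40 Tdp1-/- with stable hTDP1, 400/well. Exposure: compounds alone, ≥48 hr, 37 °C.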
* = called active by the depositor; i = inactive; ? = inconclusive; . = not tested or not shown; [ ] = dose if it differs, or a comment. In the library only some 15% were active in any assay of this set; here they are far more common. Calls come from the whole dose curve; as a rule, active = well fitted curve in the direction sought with a large enough effect; inconclusive = small, poorly fitted or top-dose-only effect, or another doubt; inactive = no such curve, though single readings can be large; an effect the other way counts as inactive or inconclusive. % is set by controls: 0 for no effect and ±100 for the full control effect; potency is the fitted concentration of half-maximal effect.

SMILES	RORgamma inh	12-LOX inh	Gal4-VP16 FLuc	DT40 TDP1 CPT	ELG1 repair inh	TDP1 cell noCPT
CCN1CCN(Cc2ccc(CNC(=O)CC(F)(F)F)cc2)CC1	.	5.7%	.	.	.	.
CN(C)c1ccc(/C=C/c2ccnc3ccccc23)cc1N	.	.	.	2.82µM*	.	2.51µM*
C/C(=N\NC(=O)C1(C)CC1(Br)Br)c1ccc(NC(=O)c2ccc(C)o2)cc1 (centres undefined)	-0.7%	22.3%	10.8%	13µM*	?	18.4µM*
C=Cc1ccc(CSc2nc(-c3ccc(C)cc3)nc3c2Cc2c(CO)cnc(C)c2O3)cc1	.	?	.	14.6µM*	.	16.4µM*
CCOC(=O)c1ccc(NC(=O)CCC2CCCC2)cc1	.	17.2%	.	.	.	.
COC(=O)Cc1c(C)c2ccc(OCC(=O)N3CCCC(C)C3)c(C)c2oc1=O (centres undefined)	36.1%	-5.9%	-19.1%	25.9µM*	?	?
COC(=O)[C@H](Cc1ccc(OC)cc1)NC(=O)[C@H]1CN(C(=O)c2cccnc2)CCN1S(C)(=O)=O	.	-1.1%	.	.	.	.
CC(C)N(CCNC(=O)c1cc(C2CC2)nc2ccccc12)C(C)C	.	6.0%	.	.	.	.
Cc1cc(C)c2c(=O)cc(C(=O)Nc3cccnc3)oc2c1	.	12.4%	.	.	.	.
COc1ccccc1-c1nc(NCCc2cnc[nH]2)c2ccccc2n1	-33.6%	-2.4%	-7.9%	?	.	?
CCOC(=O)c1c(NC(=O)c2noc3c2CC(C)CC3)sc(C)c1C (centres undefined)	.	-21.0%	.	.	.	.
CNC(=O)C1Cc2c(-c3cccc(F)c3)ccnc2O1 (centres undefined)	.	0.9%	.	-10.7%	.	4.5%
O=C(NC1CCCCC1)[C@@H]1C[C@@H](O)CN1C1CCN(C(=O)CN2CCCC2=O)CC1	.	35.5%	.	.	.	.
COCCn1c(SCC(=O)c2ccc3c(c2)OCCO3)nnc1-c1ccoc1C	-0.4%	7.3%	-4.2%	14.6µM*	4.1%	10.3µM*
COCc1noc([C@@H]2CC(F)(F)CN2C(=O)Cc2cccc(F)c2)n1	.	5.6%	.	.	.	.
COc1ccc(Oc2c(C)oc3cc(OC(=O)c4ccco4)ccc3c2=O)cc1	.	7.2%	.	.	.	.
CCOc1ccc(NC(=O)c2c(NC(=O)c3ccncc3)sc3c2CCC(C(C)(C)C)C3)cc1 (centres undefined)	.	-5.9%	.	?	.	20.6µM*
CCOc1ccccc1CN1CC[C@H](c2n[nH]c(C)n2)[C@H](NC(=O)C2CCOCC2)C1	.	56.9%	.	.	.	.
CC1CCN(CC2CCCN(C(=O)c3cnccn3)CC2)CC1 (centres undefined)	.	44.8%	.	.	.	.
COc1cccc(C(=O)Nc2c(C(N)=O)oc3ccccc23)c1	?	14.5%[57.4 µM]	3.5%	?	?	16.4µM*
Cc1cc2c(n1-c1ccc(C(=O)NCc3ccc(OC(C)C)cc3)cc1)CCCC2	.	-4.2%	.	25.9µM*	.	16.4µM*
COc1ccc(NC(=O)CS(=O)(=O)c2ccc(Br)cc2)cc1	20.0%	.	7.8%	8.5%	-0.1%	4.6%
CC1=C(C(=O)Nc2ccccc2)C(c2ccncc2)n2nnnc2N1 (centres undefined)	-5.7%	-14.0%	-8.4%	-12.6%	20.0%	?
CCOc1ccccc1NC(=O)COC(=O)c1cccc(-c2ccc(OC(C)=O)cc2)c1	24.0%	-13.0%	-26.1%	?	-9.9%	25.9µM*
Cc1ccc(-c2nc(CS(=O)(=O)Cc3cccc(F)c3)co2)cc1	.	70.1%	.	.	.	.
SMILES	RORgamma inh	12-LOX inh	Gal4-VP16 FLuc	DT40 TDP1 CPT	ELG1 repair inh	TDP1 cell noCPT
O=C(Nc1ccccc1C(=O)OCC(=O)N1CCc2ccccc21)c1ccc([N+](=O)[O-])cc1Cl	.	-23.9%	.	.	.	.
CC1CCCCC1NC(=O)NC(=O)CCl (centres undefined)	5.01µM*	-13.0%	6.31µM*	2.91µM*	20.6µM*	5.17µM*
Cc1cc(C(=O)NCc2nc(-c3cccc(NC(=O)c4cc(C)oc4C)c3)oc2C)nc(C)n1	.	12.5%	.	-15.0%[9.04 µM]	.	20.6µM*
Cc1[nH]c2ccccc2c1C(C#N)(C#N)C1C(=O)c2ccccc2C1=O	?	?	1.0%	2.06µM*	?	2.06µM*
Nc1nnnn1/N=C/c1cccc(Oc2ccccc2)c1	37.3%	-2.7%	9.3%	-3.5%	?	-3.8%
O=C1NC(=S)S/C1=C1\Sc2ccccc2N1CCCS(=O)(=O)O	-1.1%	-28.3%	-3.7%	0.3%	17.0%	-12.2%
CCOc1ccc(C(=O)NCc2ccc3c(c2)CCN3C(=O)c2ccccc2)cc1	.	7.5%	.	13µM*	.	16.4µM*
Cc1ccc(C)c(N2CCN(C(=O)CCS(=O)(=O)c3ccc4c(c3)CCN4C(=O)C3CC3)CC2)c1	10.3%	-25.8%	-2.2%	-16.9%	-13.8%	-14.4%
O=C(CSC1=NCCS1)c1ccc2c(c1)OCCO2	.	51.0%	.	.	.	.
CCc1ccccc1CC1CN(Cc2ccccc2)Cc2ccccc2N1c1ccc(OC)cc1 (centres undefined)	.	13.1%	.	?	.	11.6µM*
CC(C)(C)OC(=O)C[C@@H]1C/C=C\C[C@@H](CC(=O)NCCO)C(=O)NC[C@@H](c2ccccc2)OC1=O	.	3.3%	.	1.2%	13.8%	-7.1%
CN(C)CCOc1ncnc2c1oc1ccccc12	-13.1%	11.8%	1.6%	1.1%	5.7%	-9.7%
Cc1ccccc1-c1nccc(Nc2ccc(F)cc2)n1	?	-15.8%	-26.2%	?	.	?
COc1ccc2ccccc2c1/C=N/N1C(=O)CSC1=S	7.94µM*	-11.6%	?	5.8%	11.0%	-21.3%
CSc1cccc(NC(=O)c2ccc(C)c(F)c2)c1	.	20.4%	.	.	.	.
O=C(NC1CCCN(CCc2ccccc2)C1)C1(Cn2cccn2)CC1 (centres undefined)	.	-17.8%	.	.	.	.
Cc1cc(C)cc(NC(=S)NC(=O)Cc2ccccc2)c1	.	?	.	-15.1%	.	-24.7%
CSc1ccc(C(C)NC(=O)c2ccccc2Br)cc1 (centres undefined)	.	-2.4%	.	.	.	.
CCN1CCN(CCC(=O)Nc2cc(OC)cc(OC)c2)CC1	14.9%	22.3%	-9.0%	4.3%	5.0%	-2.5%
COc1ccc(CNC(=S)Nc2cccc(C)c2)cc1	10µM*	?	20µM*	-2.8%	-9.1%	?
O=S(=O)(c1ccc(-c2cnc(C3CC3)o2)cc1)N1CCN(c2cccc(Cl)c2)CC1	.	-13.7%	.	4.11µM*	.	3.26µM*
CCOc1ccc(/C=C/C(=O)Nc2sc3c(c2C(=O)OC)C(C(=O)OC)CC3)cc1 (centres undefined)	.	-5.2%	.	9.2µM*	.	9.2µM*
O=C(CN1CCCC1)N1CC[C@@H](c2ccc3ccccc3c2)[C@H](O)C1	.	46.8%	.	.	.	.
S=c1[nH]nc(-c2ccc(Cl)cc2)n1/N=C/c1cccs1	3.55µM*	0.0%	-20.0%	-7.4%	0.0%	-23.0%
